# IDE exosite inh = displaces the probe from the exo-site of human IDE | P14735 | AID 1259349 | z-score at 20 µM | purified IDE, FL-6b probe fluorescence polarization; stronger effect = lower value | hit rate 6.3% among 17,000;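 active = z-score of -3 or lower, meaning strong loss of probe binding signal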;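 also: His-tagged human IDE residues 42-1019 made in E. coli with 30 nM FL-6b probe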
# An asterisk follows results filed as active; ! = not active in a repeat. The entries come from a sample that favours hits as a whole.
SMILES,IDE exosite inh
COc1cccc(C#Cc2ccc([C@H]3[C@H](CO)N4C(=O)CN(C(=O)Cc5cccnc5)C[C@@H]34)cc2)c1,-4.1*
Cc1ccc(NC(=O)Nc2ccc3c(c2)C(=O)N(C)[C@@H]2CC[C@@H](CC(=O)NCC(F)(F)F)O[C@H]2CO3)cc1,-0.86
CN1C(=O)c2cc(NC(=O)Nc3ccccc3Cl)ccc2OC[C@@H]2O[C@H](CC(=O)NCCCN3CCOCC3)CC[C@@H]21,-4.7*
CN1C(=O)c2cc(NC(=O)c3ccno3)ccc2OC[C@H]2O[C@@H](CC(=O)Nc3ccccc3)CC[C@@H]21,0.09
OC[C@@H]1[C@@H](c2ccc(C#Cc3ccccc3)cc2)[C@@H]2CN(Cc3ccccn3)CCCCN12,-8.6*
CN(C)CC(=O)N1[C@@H](C#N)[C@@H](c2ccc(-c3ccccc3F)cc2)[C@@H]1CO,0.95
CCC(=O)N1[C@H](CO)[C@H]2c3ccccc3N(C(=O)Nc3ccc(Cl)cc3)C[C@H]21,-0.85
O=C(C[C@H]1CC[C@@H]2NC[C@@H](O)COC[C@H]2O1)NCc1ccc2c(c1)OCO2,1
N#C[C@@H]1[C@H](c2ccc(C#Cc3ccccc3F)cc2)[C@@H](CO)N1C(=O)C1CC1,0.082
C[C@@H]1CCCCO[C@H](CN(C)C(=O)Nc2ccc(C(F)(F)F)cc2)[C@@H](C)CN([C@H](C)CO)C(=O)c2cc(NS(=O)(=O)c3cn(C)cn3)ccc2O1,1.3
OC[C@@H]1[C@@H](c2ccc(-c3ccc(F)cc3)cc2)[C@@H]2CN(Cc3ccccn3)CCCCN12,0.32
CCC(=O)N1CC(=O)N2[C@H](C1)[C@H](c1ccc(C#CCc3ccccc3)cc1)[C@@H]2CO,0.49
CCC(=O)N1CCCCN2[C@H](CO)[C@@H](c3ccc(-c4ccc(F)cc4)cc3)[C@@H]2C1,3.2
Cn1cnc(S(=O)(=O)N2CCCCN3[C@H](CO)[C@H](c4ccc(-c5cccc(F)c5)cc4)[C@H]3C2)c1,-1.3
O=C(C1CC1)N1CC(=O)N2[C@@H](CO)[C@@H](c3ccc(C#CCc4ccccc4)cc3)[C@@H]2C1,-3.3*
C[C@@H]1CN([C@H](C)CO)C(=O)c2cc(NS(=O)(=O)c3cn(C)cn3)ccc2O[C@@H]1CN(C)S(=O)(=O)c1ccc(F)cc1,0.72
COCC(=O)Nc1ccc2c(c1)[C@@H]1C[C@H](CC(=O)N3CCOCC3)O[C@@H](CO)[C@@H]1O2,-1.5
N#Cc1ccc(-c2ccc(C3[C@@H]4CN(C(=O)c5ccccn5)C[C@H]3N4)cc2)cc1 (stereo not given in full),2.8
CO[C@@H]1CN(C)C(=O)c2cc(NC(=O)c3ccc(Oc4ccccc4)cc3)ccc2OC[C@@H](C)NC[C@H]1C,-14*
CN1C(=O)c2cc(NS(C)(=O)=O)ccc2OC[C@H]2O[C@H](CC(=O)NCc3ccccc3)CC[C@@H]21,-1.8
O=C(CC1CC1)N1CC(=O)N2[C@H](CO)[C@H](c3ccc(/C=C/c4ccccc4)cc3)[C@@H]2C1,-1.5
O=C(C1CCC1)N1CC(=O)N2[C@H](CO)[C@@H](c3ccc(C#Cc4cccc(F)c4)cc3)[C@H]2C1,-6.9*
CN(C)C(=O)c1ccc(-c2ccc([C@H]3[C@H]4CN(C(=O)C5CCCCC5)CC(=O)N4[C@H]3CO)cc2)cc1,1.1
COc1cccc(NC(=O)N2C[C@H](O)COC[C@@H]3O[C@@H](CC(=O)N(C)C)CC[C@H]32)c1,-0.31
CN1CCCCN2[C@H](CO)[C@@H](c3ccc(/C=C/c4ccccc4)cc3)[C@H]2C1,-5.4*
SMILES,IDE exosite inh
O=C(CN1CCOCC1)N[C@@H]1CC[C@@H](CCn2cc(C3CC3)nn2)O[C@@H]1CO,-0.96
N#C[C@H]1[C@H](c2ccc(C#Cc3ccc(F)cc3)cc2)[C@H](CO)N1C(=O)C1CC1,4.4
COc1cccc(C#Cc2ccc([C@H]3[C@@H](CO)N(C(=O)C4CC4)[C@H]3C#N)cc2)c1,1
COCC(=O)N1CC2(CCN(Cc3cccnc3)CC2)c2c(n(C)c3cc(OC)ccc23)[C@H]1CO,-0.42
O=C(C[C@H]1CC[C@H](NC(=O)Nc2ccc(C(F)(F)F)cc2)[C@H](CO)O1)NCc1cccc(F)c1,0.75
COc1ccccc1NC(=O)N1CC(=O)N2[C@H](CO)[C@H](c3ccc(-c4ccccc4)cc3)[C@@H]2C1,0.8
CN(C)C(=O)c1cccc(-c2ccccc2[C@H]2[C@@H](CO)N(C(=O)C3CCCCC3)[C@H]2C#N)c1,1.1
O=C(Nc1ccc(F)cc1)N1CC(=O)N2[C@H](CO)[C@H](c3ccc(C#Cc4ccccc4)cc3)[C@@H]2C1,-0.57
COc1ccccc1C#Cc1ccc([C@H]2[C@@H](CO)N3CCCCN(S(C)(=O)=O)C[C@H]23)cc1,-9.9*
OC[C@@H]1[C@H](c2ccc(C3=CCCCC3)cc2)[C@@H]2CN(CCC(F)(F)F)CCCCN12,2
OC[C@@H]1[C@H](c2ccc(Br)cc2)[C@H]2CN(Cc3ccccn3)CCCCN12,0.72
COc1cccc(-c2ccccc2[C@@H]2[C@@H](C#N)N(C(=O)Cc3ccccc3)[C@H]2CO)c1,-1.1
CS(=O)(=O)Nc1ccc2c(c1)[C@@H]1C[C@H](CC(=O)NCc3cc(F)ccc3F)O[C@H](CO)[C@@H]1O2,0.75
COc1cccc(-c2ccc([C@@H]3[C@@H](C#N)N(C(=O)Cc4ccccc4)[C@@H]3CO)cc2)c1,-5.3*
COc1ccccc1-c1ccc(C2[C@@H]3CN(C(=O)c4cccnc4)C[C@H]2N3)cc1 (stereo not given in full),-14*!
CCS(=O)(=O)N1CC(=O)N2[C@H](CO)[C@H](c3ccc(-c4ccc(F)cc4)cc3)[C@@H]2C1,2.5
CN(C)CC#Cc1ccc([C@@H]2[C@@H](CO)N3CCCCN(C(=O)C4CCC4)C[C@H]23)cc1,0.61
COc1cccc(-c2ccc([C@@H]3[C@@H](CO)N4CCCCN(S(=O)(=O)c5cn(C)cn5)C[C@@H]34)cc2)c1,-14*
CO[C@@H]1CC[C@H]2CCOc3ccc(C#N)cc3C(=O)N(C)[C@@H](C)C(=O)N(C)C[C@@H]1O2,2.3
Cc1cccc(-c2ccc([C@H]3[C@@H](CO)N4CCCCN(C(=O)c5cccnc5)C[C@H]34)cc2)c1,-17*
CCCC(=O)Nc1ccc2c(c1)C(=O)N(C)C[C@H](OC)[C@H](C)CN(Cc1ccc(F)cc1)[C@@H](C)CO2,-0.45
N#C[C@H]1N[C@H](CO)[C@H]1c1ccccc1,3.8
CCCN(C)C[C@@H]1OCCCC[C@H](C)Oc2ccc(NC(=O)CCCN(C)C)cc2C(=O)N([C@@H](C)CO)C[C@@H]1C,-0.38
COc1ccc(C#Cc2ccc([C@H]3[C@@H](CO)N4CCCCN(C(=O)c5ccncc5)C[C@@H]34)cc2)cc1,-6.6*
CC(C)NC(=O)N(C)C[C@H]1Oc2ccc(NC(=O)Cc3ccccc3)cc2CC(=O)N([C@H](C)CO)C[C@@H]1C,1.3
SMILES,IDE exosite inh
O=C1CNC[C@H]2[C@@H](c3ccc(C#CC4CCCC4)cc3)[C@H](CO)N12,4.1
CCC(=O)N1CCCCN2[C@H](C1)[C@H](c1ccc(C#Cc3ccccc3F)cc1)[C@@H]2CO,-4.6*
O=C(C[C@H]1CC[C@H]2NC[C@H](O)COC[C@@H]2O1)Nc1nccs1,0.68
O=C(C[C@@H]1CC[C@@H]2[C@H](COC[C@@H](O)CN2Cc2cccc(Cl)c2)O1)NCc1cccc(F)c1,0.46
O=C(c1cnccn1)N1CC(=O)N2[C@H](C1)[C@@H](c1ccc(C#CC3CC3)cc1)[C@@H]2CO,0.45
CCC(=O)N1CC(=O)N2[C@@H](CO)[C@H](c3ccc(-c4ccc(C#N)cc4)cc3)[C@@H]2C1,-0.86

# Screening results as filed in PubChem BioAssay.
